TGFb inhibitor – blocks TGF-b signaling; AID 588855; Potency, µM (top dose mostly 46.1 µM), actives largely listed as inhibitors; HepG2 CAGA-GFP TGF-b/SMAD3 reporter, GFP fluorescence, 18 h; TGF-beta stimulated, 500 pg/mL final; hit rate 1.2% among 410,000; note: nearly all actives have a fitted effect of over 65% in size
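Read-out: total well GFP (ex488/em500-530) summed from mean per-cell fluorescence. Cells: HEPG2 CAGA-GFP, 1% FBS DMEM, 18 h at 37 degrees C with 500 pg/mL final TGF-beta. Unstimulated wells served as the full-inhibition control; stimulated DMSO wells = 0%.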
Gal4-VP16 FLuc – counter-screen for ROR gamma inhibitors: Gal4-VP16 reporter. Drosophila S2 Gal4-VP16 UAS-luciferase, luminescence, 20 h. hit rate 3.5% among 310,000. Potency, µM (series often up to 53.6 µM), hits mostly inhibitors. AID 2546;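 note: Gal4-VP16 expression switched on by copper sulfate through the metallothionein promoter; nearly all actives have a fitted effect of over 50% in size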
RORg inh – inhibitors of mouse ROR gamma transcriptional activity; P51450; Drosophila S2 Gal4-RORgamma UAS-luciferase reporter, 20 h; Potency, µM (top dose mostly 53.6 µM), usual class: inhibitors; hit rate 5.4% among 310,000; note: nearly all actives have a fitted effect of over 60% in size
Target sequence (P51450 whole entry, looked up, the tested form may be a part): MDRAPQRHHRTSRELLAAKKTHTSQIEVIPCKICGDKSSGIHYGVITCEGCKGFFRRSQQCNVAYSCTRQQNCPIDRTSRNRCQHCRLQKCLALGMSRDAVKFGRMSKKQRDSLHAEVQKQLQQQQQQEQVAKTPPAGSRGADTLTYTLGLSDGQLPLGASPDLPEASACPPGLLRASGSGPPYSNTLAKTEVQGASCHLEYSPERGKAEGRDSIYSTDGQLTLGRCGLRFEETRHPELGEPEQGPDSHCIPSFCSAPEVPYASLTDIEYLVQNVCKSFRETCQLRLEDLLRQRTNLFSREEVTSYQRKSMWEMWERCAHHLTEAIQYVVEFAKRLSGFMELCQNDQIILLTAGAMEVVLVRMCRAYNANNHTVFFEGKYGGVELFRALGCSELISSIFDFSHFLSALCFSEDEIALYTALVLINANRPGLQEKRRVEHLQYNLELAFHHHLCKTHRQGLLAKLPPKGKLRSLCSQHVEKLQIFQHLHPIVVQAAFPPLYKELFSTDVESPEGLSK
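A Gal4/UAS one-hybrid system in insect cells: metallothionein-promoter Gal4–ROR gamma fusion plus Photinus luciferase reporter. Copper sulfate 700 uM final, 20 hr ambient incubation, luminescent detection after 10 min with reagent.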
ATXN2 expr inh – inhibitors of ATXN2 expression; HEK-293 ATXN2-luciferase reporter, luminescence, 24 h; hit rate 0.72% among 360,000; Potency, µM (doses to about 57 µM), usual class: inhibitors; AID 1745845; note: nearly all actives have a fitted effect of over 55% in size
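qHTS (up to 57 uM final) was run with 24 h compound exposure of reporter cells at 37 °C. Each well was multiplexed: SteadyGlo luminescence measured ATXN2-luciferase expression after a fluorogenic Gly-Phe-AFC viability readout (25 uM final).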
HepG2 tox – counter-screen for TGF-b inhibitors: cytotoxicity in HepG2 cells. HepG2 CAGA-GFP viability, ATP luminescence, 18 h. hit rate 0.76% among 410,000. Potency, µM (highest dose often 46.1 µM), actives largely listed as cytotoxic
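HepG2 CAGA-GFP cells (1000/well, DMEM with 1% FBS) received compound, then TGF-beta at 500 pg/mL final, and were incubated 18 hours at 37 degrees C. Viability was read by CellTiter-Glo luminescence. Media-only wells were set as complete cell-killing and DMSO as no toxicity.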
S2 tox – reduces viability in counter-screen for ATXN expression inhibitors; S2 cells (HEK-293 line with an ATXN2-luciferase reporter) viability, CellTiter-Fluor protease fluorescence, 24 h; hit rate 0.49% among 400,000; Potency, µM (doses to about 56.7 µM), usual class: cytotoxic; note: nearly all actives have a fitted effect of over 40% in size
Large screens that a line does not name were inactive. Rows were chosen to be rich in hits. Some 6.3% of all compounds tested hit in one or more screens of this group. Calls come from the whole dose curve; as a rule, active = well fitted curve in the direction sought with a large enough effect; inconclusive = small, poorly fitted or top-dose-only effect, or another doubt; inactive = no such curve, though single readings can be large; an effect the other way counts as inactive or inconclusive.

OC(CCCN1CCC(O)(c2ccc(Cl)cc2)CC1)c1ccc(F)cc1 (configuration not stated)	none
CC(C)c1nc2sc3c(=S)nc[nH]c3c2c2c1CCC2	Gal4-VP16 FLuc inconclusive, RORg inh 3.16µM
CCc1ccc(OCCCCn2c(CCNC(=O)C3CCCCC3)nc3ccccc32)cc1	none (no result: Gal4-VP16 FLuc, RORg inh, ATXN2 expr inh, S2 tox)
Cc1ccc(-c2cc(C(=O)N/N=C/C=C/c3ccccc3)n[nH]2)s1	Gal4-VP16 FLuc 7.1µM, RORg inh 4µM
Cc1cccnc1NC(=S)NC(=O)/C=C/c1ccco1	Gal4-VP16 FLuc 7.9µM, RORg inh 2.8µM
O=C(Nc1nnc(-c2ccc(Br)cc2)o1)c1cccc(N2C(=O)CCC2=O)c1	none (no result: Gal4-VP16 FLuc, RORg inh)
FC(F)Oc1ccc(NC(=S)NC2CCCCCCC2)cc1	TGFb inhibitor inconclusive, Gal4-VP16 FLuc 10µM, RORg inh 3.5µM
CCOc1cc(C(=S)N2CCC(O)CC2)ccc1OS(=O)(=O)c1ccc(Br)cc1	S2 tox inconclusive
COc1ccccc1OCC(=O)N(Cc1cccs1)C1CCS(=O)(=O)C1 (configuration not stated)	none (no result: Gal4-VP16 FLuc, RORg inh)
CCCCNC(=S)NNC(=O)c1c(Cl)c(C)nn1C	RORg inh 1.4µM
CN(CCn1ccnc1)Cc1cn(-c2ccccc2)nc1-c1ccc2c(c1)OCO2	none
COc1ccc2oc(C(=O)Nc3ccc(S(=O)(=O)N(C)C4CCN(C)CC4)cc3)c(C)c2c1	TGFb inhibitor inconclusive, ATXN2 expr inh inconclusive, HepG2 tox 13µM, S2 tox inconclusive
COc1ccc(NC(=S)Nc2ccccc2)c(OC)c1	Gal4-VP16 FLuc inconclusive, RORg inh 13µM
Cc1ncc2c(c1CNC(=O)c1cncs1)CCN(C(=O)c1ccc(C(C)(C)C)cc1)C2	none (no result: TGFb inhibitor, Gal4-VP16 FLuc, RORg inh, ATXN2 expr inh, HepG2 tox)
Cc1ccccc1Nc1c(-c2cccnc2)nc2cccc(C)n12	TGFb inhibitor inconclusive, ATXN2 expr inh inconclusive, S2 tox inconclusive
Cn1cccc1C(=O)Nc1ccc(Cl)c(S(=O)(=O)N2CCCCC2)c1	none (no result: Gal4-VP16 FLuc, RORg inh)
Cc1ccc(C23CC4CC(CC(CN)(C4)C2)C3)cc1	TGFb inhibitor inconclusive, RORg inh inconclusive, S2 tox inconclusive
Cc1[nH]nc2c1C(c1ccc(-c3ccc(Cl)cc3)o1)C(C#N)=C(N)O2 (configuration not stated)	TGFb inhibitor inconclusive, Gal4-VP16 FLuc inconclusive, RORg inh inconclusive, S2 tox inconclusive
O=c1[nH]c2ccc(Cl)cc2c(-c2ccccc2)c1SC(=S)N1CCCCC1	Gal4-VP16 FLuc 7.1µM, RORg inh 5.6µM
CCOC(=O)c1c(NC(=O)C2=C(C)NC(=S)NC2c2ccc(CC)cc2)sc(C)c1C (configuration not stated)	Gal4-VP16 FLuc 7.9µM, RORg inh 3.5µM (no result: TGFb inhibitor, ATXN2 expr inh, HepG2 tox, S2 tox)
CSc1nc2nc3c(cc2c(=O)n1-c1ccc(C)cc1)COC(C)(C)C3	none
Cn1cnc2c(NCc3ccccc3)nc(Cl)nc21	none (no result: Gal4-VP16 FLuc, RORg inh, ATXN2 expr inh, S2 tox)
NNC(=O)c1ccc(CSc2cccc3cccnc23)cc1	RORg inh inconclusive
Cc1c(C(=O)NCc2cccc(F)c2)sc2ncnc(NCC3CCCO3)c12 (configuration not stated)	none (no result: TGFb inhibitor, Gal4-VP16 FLuc, RORg inh, ATXN2 expr inh, HepG2 tox)
Cc1ccccc1C1(CC(=O)N2CC3(C)CC2CC(C)(C)C3)CC(=O)N(Cc2cccnc2)C1=O (configuration not stated)	none (no result: TGFb inhibitor, Gal4-VP16 FLuc, RORg inh, ATXN2 expr inh, HepG2 tox)
COc1ccc(NC(=O)N2CCC3(CC2)CCN(C(=O)c2cccc(F)c2)CC3)cc1	none (no result: TGFb inhibitor, ATXN2 expr inh, HepG2 tox, S2 tox)
COc1cccc(NC(=S)NNC(=O)c2c([N+](=O)[O-])c(C)nn2C)c1	Gal4-VP16 FLuc inconclusive, RORg inh 2.51µM
CCCCN(C)S(=O)(=O)c1ccc(C(=O)Nc2nnc(C3=COCCO3)o2)cc1	Gal4-VP16 FLuc 1.8µM, RORg inh 0.71µM

Screening results from PubChem.
